Experimental findings from PubChem BioAssay (NCATS) are described below.

The structures appear in SMILES notation. Results filed as inconclusive are left out. Active and inactive are the calls of the source. Unless noted, the call rests on the fitted dose curve; in most records, active means well fitted curve in the direction sought with a large enough effect; inconclusive means small, poorly fitted or top-dose-only effect, or another doubt; inactive means no such curve, though single readings can be large; an effect the other way counts as inactive or inconclusive.

A short description of one experiment: qHTS for differential inhibitors of proliferation of Plasmodium falciparum line 7G8 (AID 1815).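 Further: parasite growth measured after three days of incubation.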 Further: potency means the concentration at half of the fitted maximal effect. The following applies: Plasmodium falciparum 7G8 proliferation inhibition; series mostly up to 28.7 µM.
With `CC(COc1ccccc1)N(CCCl)Cc1ccccc1` (stereo not drawn), the Potency is 7.94 µM (active).
Regarding `c1ccc2c(c1)OCC(C1=NCCN1)O2` (stereo not drawn), the Potency was 8.91 µM (active).
Same read-out and setting: as for `COc1ccc(Cc2nccc3cc(OC)c(OC)cc23)cc1OC`, the entry is “inactive”.
Same read-out and setting: as for `COc1cc2c(c(OC)c1OC)-c1ccc(OC)c(=O)cc1[C@@H](NC(C)=O)CC2`, the figure is 11.2 µM (active); as for `COc1ccccc1N1CCNCC1`, “inactive”; as for `C=C(C)[C@H]1Cc2c(ccc3c2O[C@@H]2COc4cc(OC)c(OC)cc4[C@@H]2C3=O)O1`, 11.2 µM (active).
Take `O=C1NCN(c2ccccc2)C12CCN(CC1COc3ccccc3O1)CC2` (stereo not drawn): the Potency was 8.91 µM (active).

Another experiment is described as follows: qHTS for differential inhibitors of proliferation of Plasmodium falciparum line GB4 (AID 1816).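 Further: potency means the concentration at half of the fitted maximal effect; parasite growth measured after 72 h incubation.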 The following applies: Potency: Plasmodium falciparum GB4 proliferation inhibition; series mostly up to 28.7 µM.
On to `c1ccc(C2CC2)c(OCC2=NCCN2)c1`, for which the Potency is 12.6 µM (active).
As to `O=c1[nH]c2ccccc2n1CCCN1CCC(n2c(=O)[nH]c3cc(Cl)ccc32)CC1`, the Potency was 12.6 µM (active).
Consider `CCC1(C2=NCCN2)Cc2ccccc2O1` (stereo not drawn), for which the Potency was 12.6 µM (active).
Regarding `Clc1cccc(N2CCNCC2)c1`, the Potency was 12.6 µM (active).
For the compound `C=C(C)[C@H]1Cc2c(ccc3c2O[C@@H]2COc4cc(OC)c(OC)cc4[C@@H]2C3=O)O1`, the Potency was 12.6 µM (active).
Still for that read-out and setting: then `N#CC(C#N)=Cc1ccc(O)c(O)c1`, with 14.1 µM (active).

A further experiment is described as follows: qHTS for differential inhibitors of proliferation of Plasmodium falciparum line 3D7 (AID 1876). Further: potency means the concentration at half of the fitted maximal effect. The following applies: P. falciparum 3D7 proliferation inhibition; series mostly up to 28.7 µM. (Quantitative high-throughput screening tests each substance at several concentrations.)
Regarding `c1ccc(C2CC2)c(OCC2=NCCN2)c1`, the Potency result is “inactive”.
For the compound `CC[N+](CC)(CC)CC`, the Potency is 11.2 µM (active).
The same measure, in the same setting: as for `COc1cc2c(c(OC)c1OC)-c1ccc(OC)c(=O)cc1[C@@H](NC(C)=O)CC2`, the figure is 10 µM (active); as for `COc1ccccc1N1CCNCC1`, “inactive”.
Same read-out and setting: as for `CCC1(C2=NCCN2)Cc2ccccc2O1` (stereo not drawn), the entry is “inactive”; as for `Clc1cccc(N2CCNCC2)c1`, “inactive”.
On the same count and under the same terms, then `COC[C@H]1OC(=O)c2coc3c2[C@@]1(C)C1=C(C3=O)C2CCC(=O)[C@@]2(C)C[C@H]1OC(C)=O` (stereo partly drawn), with 12.6 µM (active).

The nature of a further experiment: qHTS for differential inhibitors of proliferation of Plasmodium falciparum line D10 (AID 1877).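 Further: parasites grown with compound for 72 h before DNA staining.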 Further: potency means the concentration at half of the fitted maximal effect. To be noted: series mostly up to 28.7 µM.
With `c1ccc(C2CC2)c(OCC2=NCCN2)c1`, the Potency result is “inactive”.
Same read-out and setting: as for `CC[N+](CC)(CC)CC`, the figure is 11.2 µM (active); as for `CNCCC(Oc1ccc(C(F)(F)F)cc1)c1ccccc1` (stereo not drawn), 10 µM (active); as for `O=c1[nH]c2ccccc2n1CCCN1CCC(n2c(=O)[nH]c3cc(Cl)ccc32)CC1`, 14.1 µM (active).
`c1ccc2c(c1)OCC(C1=NCCN1)O2` (stereo not drawn): the Potency entry was “inactive”.
The same measure, in the same setting: as for `CCC1(C2=NCCN2)Cc2ccccc2O1` (stereo not drawn), the entry is “inactive”; as for `Clc1cccc(N2CCNCC2)c1`, “inactive”.
Same read-out and setting: then `COC[C@H]1OC(=O)c2coc3c2[C@@]1(C)C1=C(C3=O)C2CCC(=O)[C@@]2(C)C[C@H]1OC(C)=O` (stereo partly drawn), with “inactive”.

A short description of a further experiment: qHTS for differential inhibitors of proliferation of Plasmodium falciparum line Dd2 (AID 1882). Further: nearly all actives have a fitted effect of over 65% in size. Further: potency means the concentration at half of the fitted maximal effect. The following applies: Potency: Plasmodium falciparum Dd2 proliferation inhibition; series mostly up to 28.7 µM. Summed up: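 RBC culture, 0.3% parasitemia / 2.5% Hct final; cpd added by pin tool in DMSO; 72 h, 37 C, 5% CO2; lysis buffer + SYBR Green I, o/n RT dark; FI 485/535; norm. to artemisinin 0.29 uM and DMSO.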
Consider `CC[N+](CC)(CC)CC`, for which the Potency result is “inactive”.
Same read-out and setting: then `O=c1[nH]c2ccccc2n1CCCN1CCC(n2c(=O)[nH]c3cc(Cl)ccc32)CC1`, with 8.91 µM (active); and `COc1ccc(Cc2nccc3cc(OC)c(OC)cc23)cc1OC`, with “inactive”.
As to `COc1ccccc1N1CCNCC1`, the Potency entry is “inactive”.
Consider `CCC1(C2=NCCN2)Cc2ccccc2O1` (stereo not drawn), for which the Potency is 8.91 µM (active).
Turning to `C=C(C)[C@H]1Cc2c(ccc3c2O[C@@H]2COc4cc(OC)c(OC)cc4[C@@H]2C3=O)O1`, the Potency result is “inactive”.
Same read-out and setting: then `N#CC(C#N)=Cc1ccc(O)c(O)c1`, with “inactive”; and `O=C1NCN(c2ccccc2)C12CCN(CC1COc3ccccc3O1)CC2` (stereo not drawn), with “inactive”.
As to `COC[C@H]1OC(=O)c2coc3c2[C@@]1(C)C1=C(C3=O)C2CCC(=O)[C@@]2(C)C[C@H]1OC(C)=O` (stereo partly drawn), the Potency was 11.2 µM (active).

A further experiment can be described thus: qHTS for differential inhibitors of proliferation of Plasmodium falciparum line W2 (AID 1883).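 Further: potency means the concentration at half of the fitted maximal effect; parasites grown with compound for 72 h before lysis and staining.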 The following applies: Potency: Plasmodium falciparum W2 proliferation inhibition; series mostly up to 28.7 µM.
In the case of `c1ccc(C2CC2)c(OCC2=NCCN2)c1`, the Potency was 8.91 µM (active).
Take `CC(COc1ccccc1)N(CCCl)Cc1ccccc1` (stereo not drawn): the Potency was 2.51 µM (active).
In the case of `CNCCC(Oc1ccc(C(F)(F)F)cc1)c1ccccc1` (stereo not drawn), the Potency was 2.24 µM (active).
Regarding `O=c1[nH]c2ccccc2n1CCCN1CCC(n2c(=O)[nH]c3cc(Cl)ccc32)CC1`, the Potency was 4.47 µM (active).
Same read-out and setting: then `c1ccc2c(c1)OCC(C1=NCCN1)O2` (stereo not drawn), with 12.6 µM (active); and `COc1cc2c(c(OC)c1OC)-c1ccc(OC)c(=O)cc1[C@@H](NC(C)=O)CC2`, with 11.2 µM (active).
Consider `CC(C)C(=O)Nc1ccc([N+](=O)[O-])c(C(F)(F)F)c1`, for which the Potency is 12.6 µM (active).
On the same count and under the same terms, then `CCC1(C2=NCCN2)Cc2ccccc2O1` (stereo not drawn), with 3.98 µM (active); and `Clc1cccc(N2CCNCC2)c1`, with 6.31 µM (active); and `C=C(C)[C@H]1Cc2c(ccc3c2O[C@@H]2COc4cc(OC)c(OC)cc4[C@@H]2C3=O)O1`, with 8.91 µM (active).
Still for that read-out and setting: then `N#CC(C#N)=Cc1ccc(O)c(O)c1`, with 12.6 µM (active); and `O=C1NCN(c2ccccc2)C12CCN(CC1COc3ccccc3O1)CC2` (stereo not drawn), with 10 µM (active).
Same read-out and setting: as for `COC[C@H]1OC(=O)c2coc3c2[C@@]1(C)C1=C(C3=O)C2CCC(=O)[C@@]2(C)C[C@H]1OC(C)=O` (stereo partly drawn), the figure is 11.2 µM (active).

The next experiment in a line: qHTS for differential inhibitors of proliferation of Plasmodium falciparum line HB3 (AID 1886).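 Further: parasites grown with compound for 72 h before SYBR Green readout.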 Further: potency means the concentration at half of the fitted maximal effect. To be noted: Potency: Plasmodium falciparum HB3 proliferation inhibition; series mostly up to 28.7 µM.
`c1ccc(C2CC2)c(OCC2=NCCN2)c1`: the Potency result was “inactive”.
The same measure, in the same setting: as for `CC(C)C(=O)Nc1ccc([N+](=O)[O-])c(C(F)(F)F)c1`, the figure is 14.1 µM (active); as for `COc1ccccc1N1CCNCC1`, “inactive”; as for `CCC1(C2=NCCN2)Cc2ccccc2O1` (stereo not drawn), “inactive”.
For `Clc1cccc(N2CCNCC2)c1`, the Potency entry was “inactive”.

A further experiment is described as follows: qHTS Assay for Modulators of Human Peripheral Myelin Protein 22 (PMP22) Expression/Activity (AID 1967; active means well fitted curve in the direction sought with a large enough effect in the signal ratio; the % refers to the signal ratio). The following applies: Cell-based PMP22 reporter, dual-color luciferase ratio, mouse Pmp22 promoter in mouse Schwann cells; series mostly up to 115 µM. The method, boiled down:
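Readout is the corrected green/red luminescence ratio after 24 h compound exposure, normalised to untreated cells (0%). Engineered MSC80 mouse Schwann cells express green luciferase from the mouse Pmp22 promoter and red luciferase from EF-alpha as internal control.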
Take `COc1ccccc1N1CCNCC1`: the outcome was inactive.
On the same count and under the same terms, as for `O=C1NCN(c2ccccc2)C12CCN(CC1COc3ccccc3O1)CC2` (stereo not drawn), the entry is “inactive”.
For the compound `CCn1cc(C(=O)O)c(=O)c2ccc(C)nc21`, the outcome was inactive.
